Laboratory results from PubChem BioAssay AID1531 (NMMLSC, 2009).
Screen size: about 290,000 compounds; about 3,300 (1.1%) were called active. No stated cut-off is given here; in the data, active means binding response below about 67% or above about 130%; inconclusive means no clear call, values can overlap the other calls; inactive means in between. Shown is part of a subset that was picked to be rich in actives.

biological target: Mitogen-activated protein kinase kinase kinase 2 (Homo sapiens) (UniProt Q9Y2U5); experiment: wildtype MEKK2 PB1-MEK5 interaction, increase or decrease – biochemical, multiplex bead flow cytometry, Alexa488-MEK5, primary screen (AID 1531); settings: Alexa488-MEK5 binding to MEKK2 WT, at 10 µM, actives lie on both sides

SMILES	binding response (% of control)
O=C(Nc1ccc(Cl)c(Cl)c1)c1ccccc1NC(=O)C1CC=CCC1C(=O)O (stereo unspecified)	104% (inactive)
c1ccc2c(c1)C(=NC1CCCCC1)NC2=NC1CCCCC1	145% (active)
O=C(Cc1csc(Nc2nc(=S)[nH]c3ccccc23)n1)NCCCN1CCN(c2cccc(Cl)c2)CC1	150% (active)
CCCCCCCCCCOC(=O)Cn1c(COc2cccc(OC)c2)[n+](C)c2ccccc21	278% (active)
CCOc1ccccc1N1CCN(C(=S)Nc2ccc(S(N)(=O)=O)cc2)CC1	102% (inactive)
COCCNC(=S)N/N=C/c1c(C)[nH]c2ccccc12	24% (active)
CC(NS(=O)(=O)c1ccc(Br)cc1)C(=O)NCC1CCCO1 (stereo unspecified)	100% (inactive)
Cc1ccc(-c2ccc(=O)n(CC(=O)NCCCN3CCCCC3)n2)cc1	109% (inactive)
Cc1nc2nc[nH]n2c(=O)c1C/C=C/c1ccccc1	83% (inactive)
CCOC(=O)C[C@H]1c2ccc(C(F)(F)F)cc2S(=O)(=O)N1c1ccccc1	98% (inactive)
O=C1Nc2ccc(Br)cc2/C1=N/N=C/C1=C(N2CCOCC2)C(=C\c2ccccc2)/CC1	40% [inhibitor] (active)
CC(Sc1nnc(CNC(=O)c2ccccc2F)n1C)C(=O)Nc1nccs1 (stereo unspecified)	101% (inactive)
CN=C1SC(C(=O)O)CC(=O)N1C (stereo unspecified)	3% (active)
Cc1cccc(C(=O)OC(C)CN2CCN(C)CC2)c1 (stereo unspecified)	97% (inactive)
Cc1ccc2c(c1)C1CN(C)CCC1N2C(=O)c1ccccc1NS(=O)(=O)c1ccc(F)cc1C (stereo unspecified)	98% (inactive)
O=C(NCC1CCCCC1)c1cc(S(=O)(=O)N2CCCCC2)ccc1N1CCOCC1	4% [inhibitor] (active)
Cc1cc(C(=O)NC2CCN(Cc3ccccc3)CC2)n[nH]1	98% (inactive)
O=C(NCCN1CCOCC1)c1ccc2c(c1)N(Cc1ccc(Cl)cc1)CCS2	104% (inactive)
Cc1ccc(-c2nc(CSCC(=O)NC3CCN(Cc4ccccc4)CC3)c(C)o2)cc1	107% (inactive)
CC(C)(C)C(=O)c1cnc(Nc2ccccc2)s1	100% (inactive)
CCOC(=O)C1(Cc2ccccc2C(F)(F)F)CCN(C(=O)c2cc(C)n(C)n2)CC1	91% (inactive)
COc1ccc(C2CC(c3cccs3)=NN2c2ccccc2)cc1 (stereo unspecified)	81% (inactive)
COc1ccc(C2CC(c3cccs3)=NN2C(=O)CCC(=O)O)cc1OC (stereo unspecified)	108% (inactive)
CCC(C)N1CC(=O)N2Cc3[nH]c4ccccc4c3C[C@H]2C1=O (stereo partly specified)	109% (inactive)

SMILES	binding response (% of control)
Cc1ccc(C(=O)NCCN2CCOCC2)cc1C	99% (inactive)
O=S(=O)(Cc1nnnn1-c1ccccc1)c1ccccc1	108% (inactive)
COc1cccc(C2CC(c3ccccc3)=NN2S(=O)(=O)c2ccccc2)c1OC (stereo unspecified)	20% [inhibitor] (active)
Cc1cccc(OCC(O)CN2CCN(S(=O)(=O)c3ccc(C)cc3C)CC2)c1 (stereo unspecified)	95% (inactive)
O=C(COc1ccc([N+](=O)[O-])cc1)Nc1cccc(C(=O)Nc2ccccc2C(=O)O)c1	94% (inactive)
Cc1cccc(OCC(=O)NCCCNC(=O)c2ccccn2)c1	98% (inactive)
CCN(CC)CCN(C(=O)c1ccc(S(=O)(=O)N2CCOCC2)cc1)c1nc2cc3c(cc2s1)OCCO3	115% (inactive)
CC1(c2nnc(-c3ccncc3)o2)CC(c2cccnc2)=NO1 (stereo unspecified)	105% (inactive)
Cc1[nH]c(=O)c(C(=O)/C=C/c2ccccc2)c2c1CCCC2	101% (inactive)
Cc1nc(N=C(N)N)nc2c(C)cccc12	145% (active)
O=C(O)CSc1c2c(nc3cc(C(=O)Nc4cccc(C(F)(F)F)c4)ccc13)CCCC2	105% (inactive)
COc1cccc(CNC(=O)C2CC(=O)N(C3CCCCCCC3)C2)c1 (stereo unspecified)	94% (inactive)
COc1ccccc1CCNS(=O)(=O)c1cc2c3c(c1)C(C)C(=O)N3CCC2 (stereo unspecified)	85% (inactive)
CCOc1ccc(C(=O)NCCCN2CCCC2=O)cc1	112% (inactive)
O=C(c1ccco1)N1CCN(C(=S)Nc2cc(F)cc(F)c2)CC1	102% (inactive)
Cc1ccc2c(c1)N(CC(=O)NCCCN1CCCCC1)C(=O)c1cccnc1O2	106% (inactive)
O=C(NC(=S)NC1CCCCC1)c1ccc(Cl)cc1	103% (inactive)
N=c1c2c(-c3ccccc3)c(-c3ccccc3)n(Cc3ccccc3)c2ncn1CCCO	155% (active)
CN1CCN(c2ccc(NC(=O)c3ccccc3)cc2)CC1	111% (inactive)
O=C(NCCCN1CCCCCC1)C1CC(=O)N(C2CCCC2)C1 (stereo unspecified)	162% (active)
CC1CCCN(c2ccc(C(=O)NCCc3ccccc3)cn2)C1 (stereo unspecified)	97% (inactive)
CC1(C)C=Cc2c(ccc3c2OC[C@@H](c2ccc(O)cc2O)C3)O1	107% (inactive)
O=C(NCCCN1CCOCC1)c1cc(-c2ccc(Cl)cc2)on1	103% (inactive)
CCn1c(SCc2ccccc2)nc2cc(OC)c(OC)cc2c1=O	105% (inactive)

SMILES	binding response (% of control)
O=C(NC1CCCC1)C(c1c(F)cccc1Cl)N(C(=O)c1csnn1)C1CC1 (stereo unspecified)	95% (inactive)
COc1ccc(Nc2ncnc3sc(C)cc23)cc1	105% (inactive)
S=C(NCCCc1ccccc1)Nc1ccc(Br)cc1	100% (inactive)
CCOC(=O)c1cc(-c2nnc(-c3cc(OC)c(OC)c(OC)c3)o2)c(C)nc1C	104% (inactive)
CCOc1cc(C)c(S(=O)(=O)NCc2ccccn2)cc1C	102% (inactive)
O=C(c1ccc(F)cc1)n1c(=S)nc2ccccn21	80% (inactive)
CC1(OC(=O)CCc2ccccc2)C(=O)C=C2C=C(c3ccc(C#N)cc3)N(CCc3ccccn3)C=C2C1=O (stereo unspecified)	111% (inactive)
CC(C)(c1ccccc1)c1ccc(OCCN2CCCC2)cc1	119% (inactive)
COc1ccccc1N1CCN(CCCCOc2ccc(F)cc2)CC1	135% (active)
COC(=O)c1[nH]c2ccccc2c1NC(=O)CN1CCCc2ccccc21	-2% (active)
COc1ccccc1C1=CC(=O)CCC1	98% (inactive)
Cc1noc(C)c1S(=O)(=O)Nc1ccc(C(=O)O)cc1	100% (inactive)
CC(=O)c1cc(CN2CCC(C(=O)Nc3cccc(-c4cscn4)c3)CC2)cs1	116% (inactive)
CCOC(=O)c1cc2c(ccn2C)n1CC(=O)N1CCC(C)CC1	110% (inactive)
Cc1ccc(C(CNC(=O)Nc2cccc(C)c2)N2CCN(C)CC2)cc1 (stereo unspecified)	104% (inactive)
CCN(CC)S(=O)(=O)c1ccc(N2CCOCC2)c(NC(=O)C2CSC3(C)CCC(=O)N23)c1 (stereo unspecified)	100% (inactive)
CCOc1ccc(CNC(=O)C2CCCN(c3nnc(C)c4c(C)n(-c5ccccc5)nc34)C2)cc1 (stereo unspecified)	105% (inactive)
O=C(Nc1cn(-c2ccccc2)nc1-c1ccccc1)c1ccccc1	96% (inactive)
COc1cccc(CN(C)CC(O)COC(c2ccccc2)c2ccccc2C)c1 (stereo unspecified)	150% (active)
Cc1ccc(OCC(O)CN2CCN(CC(O)COc3ccc(C)cc3Cl)CC2)c(Cl)c1 (stereo unspecified)	134% (active)
C[C@H]1CC[C@]2(O[C@@H](CCO)C[C@@H](O)[C@@H]2O)O1	97% (inactive)
CCOc1cc2ccccc2cc1C(=O)Nc1ccccn1	108% (inactive)
COc1ccc(-c2[nH]ncc2CN(C)Cc2c(C)n[nH]c2C)c(OC)c1	-2% [inhibitor] (active)
CCn1ccnc1CN(C)C(=O)c1ccc2nc(Cc3ccc(OC)cc3)oc2c1	103% (inactive)

SMILES	binding response (% of control)
CCC1CCCCN1CCCNC(=O)Cn1nc(-c2ccccc2)ccc1=O (stereo unspecified)	108% (inactive)
CN(C)CCCN(C(=O)COc1ccccc1)c1nc2c(Cl)cccc2s1	338% (active)
COc1ccc(C(=O)Nc2ccnn2C2CCN(Cc3ccncc3)CC2)cc1	101% (inactive)
COc1cccc(-c2cccc(NC(=O)C3CCN(C4CCC4)CC3)c2)c1	104% (inactive)
COc1ccc(Oc2cn[nH]c2-c2ccc(OC)cc2O)cc1	98% (inactive)
Cc1cccc(N(C(=O)c2csnn2)C(C(=O)NCc2ccccc2)c2ccncc2)c1 (stereo unspecified)	102% (inactive)
O=C(CCN1CCc2ccccc2C(O)(c2ccccc2)C1)c1ccc2c(c1)OCCO2 (stereo unspecified)	103% (inactive)
Cc1[nH]c2ccccc2c1/C=N/NC(=O)CNC(=O)c1ccc2c(c1)OCO2	100% (inactive)
CCOC(=O)C(Cc1ccc(N)cc1)N1C(=O)c2ccccc2C1=O (stereo unspecified)	106% (inactive)
CCc1ccc2nc(N(CCCN(C)C)C(=O)c3ccc4c(c3)OCCO4)sc2c1	116% (inactive)
Cc1snc(SCc2c(F)cccc2Cl)c1C#N	108% (inactive)
CN1CCN(c2ccccc2NC(=O)COc2ccc(C3CCCCC3)cc2)CC1	145% (active)
CCc1cccc(CC)c1NC(=S)NCc1ccc2[nH]c(C)cc2c1	102% (inactive)
COc1ccc(NC(=O)CCC(=O)Nc2cc(OC)c(NC(=O)c3ccco3)cc2OC)c(OC)c1	96% (inactive)
Cc1ccc(C2CC(c3cccc(NS(C)(=O)=O)c3)=NN2S(C)(=O)=O)cc1 (stereo unspecified)	20% (active)
COc1cc(NC(=O)c2cccnc2SC)cc(OC)c1	101% (inactive)
O=C(CN1C(=O)c2cccnc2Oc2ccc(Cl)cc21)NCCc1ccccc1	101% (inactive)
O=C(NCc1ccccn1)c1cc(Br)ccc1Cl	106% (inactive)
Cc1cccc(NC(=O)c2ccc(S(=O)(=O)N(C)CC3CCCO3)cc2)c1C (stereo unspecified)	99% (inactive)
Cc1cccc(NC(=O)Nc2cccc(Oc3c(F)c(F)c(F)c(F)c3F)c2)c1	235% (active)
COc1ccc(Cn2c(=S)[nH]c3cc(C(=O)NCCCN4CCOCC4)ccc3c2=O)cc1	115% (inactive)
CSc1nc2ccc(S(=O)(=O)N3CCc4ccccc43)cc2s1	98% (inactive)
Cc1c(NC(=O)CSc2cccc3cccnc23)c(=O)n(-c2ccccc2)n1C	99% (inactive)
CC(C)CNS(=O)(=O)c1ccc(C(=O)Nc2ccc3c(c2)OCO3)cc1	103% (inactive)
